Compounds with a hit are over-represented: about 4.6% of the library has one in this group of screens.
PfHsp90 yeast 2 = growth inhibition of yeast expressing Plasmodium Hsp90. S. cerevisiae expressing PfHsp90, BacTiter-Glo ATP, 48 h; yeast lacking PDR1 and PDR3 efflux regulators. inhibition, % at 9.4 µM. 310,000 tested, 0.32% active. AID 504621;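 active = every replicate shows inhibition above about 80%, whatever the replicate mean, limit read from the data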
tim10-1 inh = inhibits growth of tim10-1 mutant yeast. S. cerevisiae tim10-1 ts strain growth, BacTiter-Glo, 24 h. inhibition, % at 20 µM. 330,000 tested, 2.2% active;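 active = inhibition of at least 40%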;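 also: mutant grown at 25 °C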
TIM10 inh = growth inhibitors of TIM10 yeast strain. inhibition, % at 10 µM. S. cerevisiae TIM10 strain growth, BacTiter-Glo luminescence, 24 h. AID 463195. 330,000 tested, 1.4% active;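 active = inhibition of 40% or more at the single tested concentration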;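 also: wild-type TIM10 isogenic control strain grown at permissive 25 °C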
NALP3 yeast inh = inhibitors of NALP3 inflammasome in yeast | Yeast reconstituted NLRP3/ASC/caspase-1, beta-gal luminescence, 24 h | inhibition, % at 10 µM | 330,000 tested, 0.39% active;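 active = inhibition of 50% or more; inactive = inhibition below 50%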
tim23-1 inh = inhibits growth of tim23-1 mutant yeast. S. cerevisiae tim23-1 growth, BacTiter-Glo luminescence, 24 h. inhibition, % at 20 µM. 330,000 tested, 1.3% active;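 active = growth inhibition of the mutant yeast at or above 50%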;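 also: temperature-sensitive mutant grown at 25 °C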
SKKanGAS inh = blocks kanamycin growth of S. pyogenes SKKanGAS strain; inhibition, % at 7.5 µM; BacTiter-Glo, 6 h; 300,000 tested, 1.3% active;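 active = mean replicate score, as percent of positive control median, at least 50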;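 also: strain carries kanamycin resistance gene driven by streptokinase promoter and grows in 40 µg/ml kanamycin; loss of luminescence reflects streptokinase promoter inhibition or plain growth inhibition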
NALP3 yeast conf = confirmation of NALP3 inhibitors in yeast; yeast expressing human NALP3, luminescence; 1,300 tested, 81% active; shares compounds with NALP3 yeast inh; inhibition, % at 10 µM; AID 435006; in the data active = inhibition above about 48%
Casp1 ASC ctr = active in yeast caspase-1-ASC counter-screen for NALP3 inhibitors; shares compounds with NALP3 yeast inh; yeast expressing Caspase-1-ASC, luminescence counter screen; inhibition, % at 10 µM; 1,000 tested, 66% active
NALP3 retest = retest-confirmed inhibitor of NALP3 in yeast | shares compounds with NALP3 yeast inh | yeast expressing human NALP3, luminescence read-out | inhibition, % at 10 µM | 1,000 tested, 53% active
Hits are given with their value; n = inactive; x = no result shown. Rule as the data show it, unless noted: active = inhibition above about 50%; inactive = the rest.

SMILES	PfHsp90 yeast 2	tim10-1 inh	TIM10 inh	NALP3 yeast inh	tim23-1 inh	SKKanGAS inh	NALP3 yeast conf	Casp1 ASC ctr	NALP3 retest
O=S(=O)(c1cccc(Br)c1)N1CCN(CCc2ccccc2)CC1	n	n	n	52.9	n	n	70.8	51.7	n
CCc1ccccc1NC(=O)c1cc(-c2cccs2)on1	n	n	n	56	n	n	65	59	60
COC(=O)C1C(O)=C(C(C)=Nc2cccc3ccccc23)C(=O)CC1(C)C (configuration not stated)	n	n	n	n	n	n	x	x	x
CCCCCCSc1cc(-c2nc3cnccn3c2NCc2ccccc2)ccc1OC	n	n	n	n	n	65	x	x	x
CCCCCOc1ccc(CSc2n[nH]c(C)n2)cc1	n	n	n	64	n	n	75	70	82
COc1cccc(NS(=O)(=O)c2ccc(Br)s2)c1	n	n	n	52.9	n	n	63.2	n	n
O=C(CCNC(=O)C1CCN(S(=O)(=O)c2ccc(F)cc2)CC1)NCc1ccccc1	n	n	n	n	n	n	x	x	x
Clc1ccc(/C=C/c2nc3ccccc3[nH]2)cc1	n	n	n	54	n	n	77	54	71
Cc1ccccc1-c1ccc(Nc2ccc(N3CCOCC3)cc2)nn1	n	n	n	64	n	n	74	60	62
Cc1ccccc1CN1CCSc2sccc2C1=O	n	n	n	58	n	n	n	n	n
CC(=O)N1N=C(c2ccc(Cl)cc2)CC1c1ccco1 (configuration not stated)	n	n	n	n	n	n	x	x	x
Cc1cccc(NC(=O)c2cnc3sccn3c2=O)c1	n	n	n	56	n	n	66	52	n
Cc1c(C(=O)OCC(=O)N(C)Cc2ccccc2)oc2ccccc12	n	n	n	n	n	x	x	x	x
O=S(=O)(c1ccsc1)N1CC=C(c2ccccc2)CC1	n	n	n	58.4	n	n	61.1	n	n
Fc1ccc2c(c1)C1OCCCC1C(c1ccccc1)N2 (configuration not stated)	n	n	n	62	n	n	n	x	x
O=C(/C=C/c1c(F)cccc1Cl)Nc1ncccn1	n	n	n	n	n	n	x	x	x
Cc1c(NC(=S)SCc2ccccc2)c(=O)n(-c2ccccc2)n1C	n	n	n	n	n	n	x	x	x
CCOc1ccc(-n2cc(-c3ccccc3)c3c(N4CCOCC4)ncnc32)cc1	n	n	n	n	n	n	x	x	x
Cc1ccc(C)c(S(=O)(=O)N2CCCC2CNC(=O)C(=O)NCC2CCCO2)c1 (configuration not stated)	n	n	n	n	n	n	x	x	x
CCOc1ncccc1C(=O)OCC(=O)Nc1nnc(-c2ccccc2)o1	n	n	n	n	n	n	x	x	x
CC1CCCN(c2ncnc3c2cnn3-c2ccccc2)C1 (configuration not stated)	n	n	n	53.8	n	n	61.5	x	x
CC1(C)CC(c2nc(-c3ccc([N+](=O)[O-])cc3)cs2)CCO1 (configuration not stated)	n	n	n	n	n	n	n	x	x
CCOC(=O)c1cc(S(=O)(=O)N2CCCC2)cn1C	n	n	n	n	n	n	x	x	x
C=CCOC(=O)C1=C(C)OC(N)=C(C#N)C1c1c(C)nn(-c2ccccc2)c1Cl (configuration not stated)	n	n	n	n	n	x	x	x	x
CCN(CC)c1ncnc2sc3c(c12)CCC3	x	n	n	60.9	n	n	64.0	67.2	57.2
SMILES	PfHsp90 yeast 2	tim10-1 inh	TIM10 inh	NALP3 yeast inh	tim23-1 inh	SKKanGAS inh	NALP3 yeast conf	Casp1 ASC ctr	NALP3 retest
CN(C)/C=C/C(=O)c1ccc(N2CCN(c3ncc(C(F)(F)F)cc3Cl)CC2)cc1	109	n	n	n	n	n	x	x	x
c1ccc2oc(SCc3cn4ccccc4n3)nc2c1	n	n	n	56	n	n	69	69	53
CCC(C)NC(=O)c1cc(S(=O)(=O)N2CCCCC2)c[nH]1 (configuration not stated)	n	n	n	n	n	n	x	x	x
O=C(Cn1c(=O)sc2ccccc21)NCCOc1ccccc1F	x	n	n	n	n	n	x	x	x
Cc1ccc(Cc2cnc(N3C(=N)SC(C)C3=O)s2)cc1 (configuration not stated)	x	n	n	n	n	90	x	x	x
O=C1c2ccsc2SCCN1Cc1ccccc1Cl	n	n	n	51	n	n	57	n	n
c1ccc(-n2ncc3c(N4CCCCC4)ncnc32)cc1	n	n	n	59.6	n	n	60.7	69.3	60.8
O=C(CSc1ncnc2c1oc1ccccc12)NCc1ccc(F)cc1	n	n	n	55.4	n	n	63.4	n	n
O=C1C=C(c2ccc3ccccc3c2)C[C@@H](c2ccc(F)cc2)C1	n	n	n	n	n	x	x	x	x
C=CCn1c(SCc2ccccc2F)nc2cc(C(=O)O)ccc2c1=O	n	n	n	n	n	n	x	x	x
Cc1ccc(CNC(=O)C2CCN(S(=O)(=O)c3ccc4c(c3)CC(C)N4C(=O)C3CCC3)CC2)o1 (configuration not stated)	n	n	n	n	n	n	x	x	x
O=C1c2ccsc2SCCN1Cc1ccc(Cl)cc1	n	n	n	79.4	n	n	83.5	88.4	79.8
Cc1ccc(S(=O)(=O)Nc2cccc(C(=O)NCC3CCCO3)c2)cc1F (configuration not stated)	n	n	n	n	n	n	x	x	x
O=c1c2c(nc3cc(-c4ccc(F)cc4)[nH]n13)CCC2	n	n	n	n	n	n	x	x	x
Oc1ccc(C[C@@H]2CNCCN2CCc2cc(C(F)(F)F)cc(C(F)(F)F)c2)cc1	n	n	n	n	n	n	x	x	x
Cc1ccc(C(C)C)cc1OCC(=O)N1CCN(C(=O)c2ccco2)CC1	n	n	n	n	n	n	x	x	x
O=C(/C=C/c1ccccn1)c1ccc(Br)cc1O	n	x	x	x	x	x	x	x	x
O=C(CCc1ccc(O)cc1)N/N=C/c1coc2ccccc2c1=O	x	n	n	n	n	n	x	x	x
O=C(CN1CCCC1)N/N=C/c1c(O)ccc2ccccc12	n	n	n	n	n	n	x	x	x
O=C(NC(=S)N1CCN(c2ccc(Cl)cc2[N+](=O)[O-])CC1)c1ccco1	n	n	n	n	n	n	x	x	x
O=C(NCCCCc1ccccc1)c1ccccc1F	n	n	n	54.1	n	n	62.5	53.1	n
CC(=O)Oc1ccc(Oc2ccc(-c3noc(C)n3)cc2)cc1	n	n	n	56	n	n	72	70	56
S=C(NCc1ccccn1)Nc1ccccc1	n	n	n	n	n	n	x	x	x
CCOc1ccc(C(=O)Nc2cc(-c3nc4ccccc4[nH]3)ccc2Cl)cc1[N+](=O)[O-]	n	n	n	77.9	n	n	n	x	x
CC(C)(C)c1ccc(C(=O)NC(=S)N2CCCC2)cc1	n	n	n	62.9	n	n	49.2	80.4	71.0
COc1ccc(-c2cc3nc4ccccc4n3c(N)c2C#N)cc1	n	n	n	68	n	74	n	n	n
CN(C)/C=N/N(C)c1ncccc1[N+](=O)[O-]	n	n	n	n	n	n	x	x	x
Clc1ccc(-n2ncc3c(NCc4ccco4)ncnc32)cc1	n	n	n	n	n	n	x	x	x

Assay outcomes: PubChem, several laboratories
